Inconclusive results are not listed. A call without a number means that no potency is given here. Calls of active or inactive are those of the source. Calls follow the shape of the dose curve; as a rule, active = well fitted curve in the direction sought with a large enough effect; inconclusive = small, poorly fitted or top-dose-only effect, or another doubt; inactive = no such curve, though single readings can be large; an effect the other way counts as inactive or inconclusive.
target: Nuclear receptor ROR-gamma (Homo sapiens) (UniProt P51449); assay: qHTS assay for small molecule antagonists of the retinoid-related orphan receptor gamma (ROR-gamma) signaling pathway (AID 651802); settings: ROR-gamma antagonist cell reporter assay; series mostly up to 92.2 µM; also: nearly all actives have a fitted effect of over 60% in size; also: potency is read from the fitted curve at half-maximal effect
Sequence (P51449 whole entry, looked up): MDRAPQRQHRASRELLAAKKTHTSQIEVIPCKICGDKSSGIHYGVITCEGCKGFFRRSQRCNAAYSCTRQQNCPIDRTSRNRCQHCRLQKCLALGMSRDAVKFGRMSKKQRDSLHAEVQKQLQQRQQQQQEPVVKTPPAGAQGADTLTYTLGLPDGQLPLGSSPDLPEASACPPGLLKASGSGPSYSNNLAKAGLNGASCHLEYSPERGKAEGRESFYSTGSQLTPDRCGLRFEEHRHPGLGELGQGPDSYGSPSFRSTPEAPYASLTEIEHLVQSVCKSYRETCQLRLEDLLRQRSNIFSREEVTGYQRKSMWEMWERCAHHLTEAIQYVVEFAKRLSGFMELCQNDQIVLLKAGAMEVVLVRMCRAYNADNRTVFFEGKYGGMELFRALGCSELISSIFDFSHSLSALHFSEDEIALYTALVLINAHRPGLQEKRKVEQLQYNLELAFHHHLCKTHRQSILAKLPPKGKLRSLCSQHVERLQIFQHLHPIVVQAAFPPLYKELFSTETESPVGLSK
Method in brief: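 Steps: cells dispensed; compound or DMSO transferred by pin tool; doxycycline added to induce the ROR response element-driven luciferase; plates held 16hr at 37C; ONE-Glo added and luminescence measured.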

SMILES	Potency
CC(C)NC(C)C	inactive
C[C@]12CCC(=O)C=C1CC[C@@H]1[C@@H]2CC[C@]2(C)C(=O)CC[C@@H]12	33.5 µM (active)
Nc1ccccc1	inactive
CC(C)c1cccc(C(C)C)c1O	inactive
CCCC(C)(COC(N)=O)COC(N)=O	inactive
CCC(C)(C)c1ccc(O)cc1	inactive
COc1cc(OC)c(OC)cc1C=O	inactive
COC(=O)C(c1ccccc1)C1CCCCN1 (centres undefined)	inactive
C[C@]12CCC(=O)C=C1CC[C@@H]1[C@@H]2CC[C@@]2(C)[C@H]1CC[C@]2(C)O	16.8 µM (active)
COP(=S)(OC)Oc1ccc(SC)c(C)c1	inactive
Nc1ccccc1C(=O)O	inactive
Oc1ccc(Cl)cc1	inactive
NCCc1ccc(O)cc1	inactive
O=P1(N(CCCl)CCCl)NCCCO1 (centres undefined)	inactive

target: Arylsulfatase A (Homo sapiens) (UniProt P15289); assay: qHTS screen for enhancers of Arylsulfatase A (ASA1): LOPAC Validation Assay (AID 720538); settings: ASA enzyme activity, LOPAC qHTS enhancer assay; series mostly up to 57.5 µM
Sequence (P15289 whole entry, looked up): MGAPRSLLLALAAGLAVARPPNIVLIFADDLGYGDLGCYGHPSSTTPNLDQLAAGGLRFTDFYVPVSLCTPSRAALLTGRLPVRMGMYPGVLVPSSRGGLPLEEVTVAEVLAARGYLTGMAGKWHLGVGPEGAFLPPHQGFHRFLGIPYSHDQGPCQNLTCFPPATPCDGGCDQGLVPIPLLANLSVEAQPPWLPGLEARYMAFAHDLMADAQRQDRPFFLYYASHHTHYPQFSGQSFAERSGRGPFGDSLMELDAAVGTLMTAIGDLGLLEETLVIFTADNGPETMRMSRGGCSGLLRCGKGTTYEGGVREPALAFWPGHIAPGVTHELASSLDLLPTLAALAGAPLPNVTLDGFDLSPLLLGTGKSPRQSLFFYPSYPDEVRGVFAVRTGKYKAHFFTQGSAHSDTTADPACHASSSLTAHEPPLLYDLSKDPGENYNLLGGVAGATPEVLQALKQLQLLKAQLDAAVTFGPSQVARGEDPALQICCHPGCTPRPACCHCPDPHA
Method in brief: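 SV40-transformed skin fibroblasts from an MLD patient (ASA-I179S) were treated with compounds for 48h at 37 degree C, then lysed with 0.5mM pNCS final substrate for 14h at room temperature; NaOH stop, fluorescence read (Ex=525 nm; Em=598 nm).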

SMILES	outcome
O=C(O)CCCc1ccc(N(CCCl)CCCl)cc1	inactive
CC(C)c1cccc(C(C)C)c1O	inactive
CCC1(C)CC(=O)NC1=O (centres undefined)	inactive
CC(C)N(CCC(C(N)=O)(c1ccccc1)c1ccccn1)C(C)C (centres undefined)	inactive; inhibitor; fitted 0.1901 uM
O=c1[nH]oc2c1CCNC2	inactive
NCCCNCCSP(=O)(O)O	inactive
Cn1c(=O)c2[nH]cnc2n(C)c1=O	inactive
COc1ccc2c(c1OC)C(=O)O[C@H]2[C@@H]1c2cc3c(cc2CCN1C)OCO3	inactive
CCC1(c2ccc(N)cc2)CCC(=O)NC1=O (centres undefined)	inactive
NCCc1ccc(O)cc1	inactive
CCCCC/C=C\C/C=C\C/C=C\C/C=C\CCCC(=O)NCC(=O)O	inactive
C=C(C)[C@H]1CN[C@H](C(=O)O)[C@H]1CC(=O)O	inactive
CC(NC(C)(C)C)C(=O)c1cccc(Cl)c1 (centres undefined)	inactive
O=P1(N(CCCl)CCCl)NCCCO1 (centres undefined)	inactive
CN=C(NC#N)NCCSCc1nc[nH]c1C	inactive; inhibitor; fitted 6.3096 uM

tested on: not listed separately; assay: qHTS for compounds that reverse cellular toxicity of Amyloid beta (A-beta) peptide in yeast: LOPAC Validation Assay (AID 720559); settings: yeast expressing A-beta; series mostly up to 46.1 µM
Method in brief: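 Yeast cells expressing toxic A-beta were combined with pinned compounds in growth medium and incubated 48 hr at 30 C. Growth was read as absorbance at 600 nm and normalized to DMSO and to an equimolar FeCl3/clioquinol positive control.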

SMILES	outcome
O=C(O)CCCc1ccc(N(CCCl)CCCl)cc1	inactive
CC(C)c1cccc(C(C)C)c1O	inactive
CN1C(=O)CCS(=O)(=O)C1c1ccc(Cl)cc1 (centres undefined)	inactive
CC(C)N(CCC(C(N)=O)(c1ccccc1)c1ccccn1)C(C)C (centres undefined)	inactive
O=c1[nH]oc2c1CCNC2	inactive
Cc1ncsc1CCCl	inactive
CC(C)(C)NCC(O)c1ccccc1Cl (centres undefined)	inactive
COc1ccc2c(c1OC)C(=O)O[C@H]2[C@@H]1c2cc3c(cc2CCN1C)OCO3	inactive
CCC1(c2ccc(N)cc2)CCC(=O)NC1=O (centres undefined)	inactive
NCCc1ccc(O)cc1	inactive
CCCCC/C=C\C/C=C\C/C=C\C/C=C\CCCC(=O)NCC(=O)O	inactive
C=C(C)[C@H]1CN[C@H](C(=O)O)[C@H]1CC(=O)O	inactive
CC(NC(C)(C)C)C(=O)c1cccc(Cl)c1 (centres undefined)	inactive
O=P1(N(CCCl)CCCl)NCCCO1 (centres undefined)	inactive
O=C(CCCN1CCC2(CC1)C(=O)NCN2c1ccccc1)c1ccc(F)cc1	inactive

Source: PubChem BioAssay (NCATS)
